Experimental data reported in PubChem BioAssay (NCATS).
Results filed as inconclusive are left out. Values without a mark were called inactive. Calls of active or inactive are those of the source. Calls come from the whole dose curve; as a rule, active = well fitted activation curve with a large enough effect; inconclusive = small, poorly fitted or top-dose-only effect; inactive = no such curve, though single readings can be large or run the other way.

What follows are molecules tested against Cellular tumor antigen p53 (Homo sapiens) (UniProt P04637) (assay: Primary qHTS for small molecule compounds that upregulate eGFP-tagged delta133p53alpha (in N-terminal) cells. (AID 2060322; note: nearly all actives have a fitted effect of over 75% in size;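 for activation: series mostly up to about 56 µM; 0% = DMSO vehicle and 100% = reference activator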)). Conditions: NCI-H358 eGFP-delta133p53alpha fluorescence, 24 h; activation: stronger effect = higher value.
Cellular tumor antigen p53 (Homo sapiens), sequence (P04637 whole entry, looked up): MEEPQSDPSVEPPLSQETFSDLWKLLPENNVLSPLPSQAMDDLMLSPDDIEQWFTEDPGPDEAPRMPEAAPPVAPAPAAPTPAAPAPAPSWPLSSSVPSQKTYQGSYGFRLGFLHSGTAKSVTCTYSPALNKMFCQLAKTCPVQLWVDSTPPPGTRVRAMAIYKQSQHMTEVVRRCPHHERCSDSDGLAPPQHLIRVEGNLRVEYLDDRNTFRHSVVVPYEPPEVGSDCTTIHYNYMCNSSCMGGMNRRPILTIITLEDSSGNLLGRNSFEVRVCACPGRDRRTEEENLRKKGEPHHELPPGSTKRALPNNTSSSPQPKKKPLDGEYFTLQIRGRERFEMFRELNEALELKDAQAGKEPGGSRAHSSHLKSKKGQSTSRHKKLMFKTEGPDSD
Outline: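 NCI-H358 cells pre-induced 24 h with 10 ng/ml doxycycline for eGFP-delta133p53alpha, plated dox-free and exposed 24 h at 37C to titrated compounds. Fixed, Hoechst-stained; gated GFP peak intensity by laser scanning cytometry, normalized to DMSO (0%) and 57.5 uM 5-azacytidine (100%).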
Potency is the fitted concentration of half-maximal effect.

Row | Compound | activation [%] | Potency
1 | CCCN(CCC)CCc1c[nH]c2ccccc12 | 22 | 
2 | C=CCN1CC[C@]23CCCC[C@H]2[C@H]1Cc1ccc(O)cc13 | -6.69 | 
3 | C[C@@H]1[C@@H](CC(C[C@H]2O[C@@H]3O[C@]4(C)CC[C@@H]5[C@H](C)CC[C@@H]([C@H]2C)[C@@]35OO4)C[S+](=O)([O-])c2ccc(COC(=O)N(C)C)cc2)O[C@@H]2O[C@]3(C)CC[C@H]4[C@H](C)CC[C@@H]1[C@@]24OO3 (some centres undefined) | 8.23 | 
4 | CC[N+]1(C)CCCC(OC(=O)C(O)(c2ccccc2)c2ccccc2)C1 (centres undefined) | 8.47 | 
5 | O=C(O)COc1nc(Cl)c(Cl)cc1Cl | 6.21 | 
6 | CC(C)N[C@@H]1CCn2c(=O)[nH]c3cccc(c32)[C@@H]1O | 13.7 | 
7 | CCC(=O)OC1CCC2C3CCC4=CC(=O)CC[C@@]4(C)C3CC[C@]12C (some centres undefined) | 14.6 | 
8 | CC(C)[N+](C)(CCC(C(N)=O)(c1ccccc1)c1ccccc1)C(C)C | 27.7 | 
9 | CC(C)NC(C)C | -1.69 | 
10 | O=[N+]([O-])c1ccc([As](=O)(O)O)cc1 | -14.2 | 
11 | Cc1nnc2n1-c1sc(CCC(=O)N3CCOCC3)cc1C(c1ccccc1Cl)=NC2 | -12.6 | 
12 | CC(C)NCC(O)c1ccc([N+](=O)[O-])cc1 (centres undefined) | 16.4 | 
13 | COP(=S)(OC)Oc1ccc(S(N)(=O)=O)cc1 | -28.8 | 
14 | Oc1ccc2[nH]cc(CCCCN3CC=C(c4ccccc4)CC3)c2c1 | 22 | 
15 | COC(=O)[C@@H](N)CCCN/C(N)=N/[N+](=O)[O-] | -1.69 | 
16 | C[CH2][Hg][S]c1ccccc1C(=O)O |  | 3.89 µM (active)
17 | CCOC(=O)C1(c2ccccc2)CCN(CCC(C#N)(c2ccccc2)c2ccccc2)CC1 | -1.69 | 
18 | O=c1oc2ccccc2c(O)c1Cc1c(O)c2ccccc2oc1=O |  | 17.4 µM (active)
19 | CN1CC[C@]23c4c5ccc(O)c4O[C@H]2[C@@H](O)CC[C@H]3[C@H]1C5 | 14.1 | 
20 | COc1ccc2c3c1O[C@H]1[C@H](O)CC[C@H]4[C@@H](C2)N(C)CC[C@@]341 | 16.4 | 

Row | Compound | activation [%] | Potency
21 | COC(C)(C)CCCC(C)C/C=C/C(C)=C/C(=O)OC(C)C (centres undefined) | -11.9 | 
22 | CC(=CCCC1=CCC(C2=CC(=O)OC2O)OC1O)CCC1=C(C)CCCC1(C)C (centres undefined) | 16.4 | 
23 | S=C(SSC(=S)N1CCCCC1)N1CCCCC1 | -16.7 | 
24 | O=C(O)c1ccnc2cc(C(OCCN3CCC(F)(F)CC3)c3ccccc3Cl)[nH]c12 (centres undefined) | -26.8 | 
25 | Nc1nc(N)nc(NC2CC2)n1 | 5.02 | 
26 | CN(C)CCc1c[nH]c2cccc(OP(=O)(O)O)c12 | -1.69 | 
27 | C=CCC1=C(C)C(OC(=O)C2C(C=C(C)C)C2(C)C)CC1=O (centres undefined) | 18.6 | 
28 | O=C(O)c1ccc(=O)[nH]c1 | 11.9 | 
29 | Cc1nc(-c2ccc(-c3ccc(C(=O)N4CCc5cc6c(cc54)C4(CCN(C)CC4)CO6)cc3)c(C)c2)no1 | -21.1 | 
30 | O=[N+]([O-])c1cc([N+](=O)[O-])c2ccccc2c1 | -5.02 | 
31 | CC[N+]1(CC)CCC(OC(=O)C(O)(c2ccccc2)c2ccccc2)C1 (centres undefined) | -15.3 | 
32 | CNC(C)(C)Cc1ccccc1 | -3.35 | 
33 | CCO/N=C(\CC)C1=C(O)CC(c2c(C)cc(C)cc2C)CC1=O (centres undefined) | 16.7 | 
34 | C[C@]12CC[C@H]3[C@@H](CCC4=CC(=O)CC[C@@H]43)[C@@H]1CC[C@@H]2OC(=O)CCc1ccccc1 | 2.51 | 
35 | CC(=O)OC1(c2ccccc2)CCN(CCc2ccccc2)CC1 | -10.7 | 
36 | CC(C)(C)NCC(O)c1cc(Cl)c(N)c(C(F)(F)F)c1 (centres undefined) | -6.21 | 
37 | CO[C@H]1CC=C2CCN3CCC4=C(CC(=O)OC4)[C@]23C1 | -25.9 | 
38 | C[N+]1(C)[C@@H]2CC[C@H]1CC(OC(=O)C(CO)c1ccccc1)C2 (some centres undefined) | 25.4 | 
39 | CCOC(=O)c1cncn1[C@H](C)c1ccccc1 | -12.5 | 
